PubChem BioAssay AID1851 (National Center for Advancing Translational Sciences (NCATS), 2009)
Out of some 16,000 compounds screened, about 5,700 (36%) were called active. About 24% were inconclusive and are not listed. The list shows a part of the results. A number with no mark means an inactive call. Calls follow the shape of the dose curve; as a rule, active = well fitted curve in the direction sought with a large enough effect; inconclusive = small, poorly fitted or top-dose-only effect, or effect the other way; inactive = no such curve, though single readings can be large or run the other way.

molecular target: Cytochrome P450 1A2 (Homo sapiens) (UniProt P05177); assay: Cytochrome panel assay with activity outcomes; conditions: recombinant CYP, pro-luciferin dealkylation, luminescence, p450-cyp1a2; series mostly up to 57.1 µM; activity, negative = inhibition: at the top concentration
Sequence (P05177 whole entry, looked up): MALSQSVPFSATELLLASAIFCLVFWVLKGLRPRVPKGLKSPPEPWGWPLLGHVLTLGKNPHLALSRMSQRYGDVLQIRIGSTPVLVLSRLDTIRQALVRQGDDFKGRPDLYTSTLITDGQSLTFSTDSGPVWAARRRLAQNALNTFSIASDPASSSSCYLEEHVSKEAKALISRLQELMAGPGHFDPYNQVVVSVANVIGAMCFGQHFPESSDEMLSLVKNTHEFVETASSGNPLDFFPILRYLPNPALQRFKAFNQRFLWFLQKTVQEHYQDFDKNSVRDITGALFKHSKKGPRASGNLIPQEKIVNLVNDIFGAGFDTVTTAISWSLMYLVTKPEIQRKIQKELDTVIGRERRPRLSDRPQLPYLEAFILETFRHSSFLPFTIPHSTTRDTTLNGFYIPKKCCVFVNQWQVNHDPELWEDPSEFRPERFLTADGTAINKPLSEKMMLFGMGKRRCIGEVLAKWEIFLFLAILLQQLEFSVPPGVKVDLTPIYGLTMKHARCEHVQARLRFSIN
% is scaled to controls: 0 for no effect and ±100 for the full control effect.

SMILES	activity, negative = inhibition	AC50
Cc1cnc(CNc2ncncc2-c2ccoc2)cn1	–	12.6 µM (active)
CC(C)C(NS(=O)(=O)c1cccc2nsnc12)C(=O)N1CCc2ccccc2C1 (configuration not stated)	-21.9%	–
CN(C)CCNS(=O)(=O)N(C)C	-3% [at 11.4 µM]	–
Cc1ccc(/C=C/C(=O)c2nc3ccccc3[nH]2)cc1	–	1.78 µM (active)
Cc1ccc2cc(C(=O)O)c(C)nc2c1	-6.36%	–
CCn1c(SCc2cccc(C)c2)nnc1-c1ccc(C)cc1	–	17.8 µM (active)
O=S(=O)(c1ccccc1)N1CCC2(CC1)CN(Cc1ccccc1)C2	-8.56%	–
Cn1cc(-c2nc3cnc(N4CCNCC4)nc3n(C3CC3)c2=O)c2ccccc21	–	12.6 µM (active)
O=C(CSc1nc2ccccc2c(=O)n1CCCC(=O)N1CCCC1)NCc1ccco1	-10.2%	–
Cc1ccccc1OCCCN1CCCC1	-22.4%	–
Oc1ccc(Cc2cc(Cl)cc(Cl)c2O)cc1Cl	–	1.58 µM (active)
CC1CCCC(C)N1CC(O)COCC1COc2ccccc2O1 (configuration not stated)	8.29%	–
Cc1ccc[n+](CC(=O)c2cc3ccccc3oc2=O)c1	6.85%	–
CN(C)c1ccc(-c2nccc(Nc3ccc(F)cc3)n2)cc1	–	0.501 µM (active)
CC(=O)Nc1ccnc(-c2cccnc2)n1	–	2.51 µM (active)
O=C(c1ccncc1)N1CCC[C@@]2(CCN(c3ccccc3)C2)C1	-10.4%	–
O=C(NC(=S)NNC(=O)c1cccs1)c1ccco1	12.9%	–
Cc1noc(C)c1-c1nc(N(C)C)c2ccccc2n1	–	0.0398 µM (active)
CCn1c(O)c(/C=N/N=C2CCCC2)c2ccc(C3=NNC(=O)CC3)cc21	-21%	–
Cc1cc(C(=O)CSc2nnc(-c3ccccc3)o2)c(C)n1CC1COc2ccccc2O1 (configuration not stated)	-16.3%	–
C[C@@H]1/C=C\CC(=O)OC[C@H]2O[C@@H](C=C[C@@H]2O)[C@H](C)/C=C\CC(=O)OC[C@H]2O[C@H]1C=C[C@@H]2O	7.11% [at 11.4 µM]	–
O=c1c(-c2cccc(Cl)c2)nc2cncnc2n1C1CC1	–	0.631 µM (active)
O=C1CCCc2ccccc2N1Cc1cccc(Cl)c1	–	12.6 µM (active)

SMILES	activity, negative = inhibition	AC50
CCOc1ccc(C(=O)Nc2cnn(Cc3ccc(Cl)c(Cl)c3)c2)cc1	–	10 µM (active)
Cc1ccc(OCc2ccc(C(=O)Nc3nccs3)o2)cc1C	–	0.631 µM (active)
CC1(C)CC(=O)C(CCC(=O)c2ccccc2)C(C)(C)N1 (configuration not stated)	-7.19%	–
CCN(CC)S(=O)(=O)c1ccc(C(=O)Nc2ncn(Cc3ccccc3)n2)cc1	-10.7%	–
O=C(COc1ccccc1)Nc1cc(C(F)(F)F)ccc1N1CCCC1	–	2 µM (active)
CCC(C)NC(=O)C1CCCN(C(=O)NC2CCCCC2)C1 (configuration not stated)	-4.85%	–
COc1ccc(NC(=O)N2CCCC3(CCN(C(=O)c4ccco4)CC3)C2)cc1	-10.2%	–
CCOC(=O)C1C(=O)C=C(c2ccc(C)cc2)CC1c1ccco1 (configuration not stated)	–	4.47 µM (active)
CC(C)=NO[C@@H](C)c1cn([C@@H]2COC[C@@H]2O)nn1	-6.31% [at 11.4 µM]	–
OCCN1CCN(CCOc2cccc(Cl)c2)CC1	-16.3%	–
CC12CCC(C(=O)Nc3cccc4ccccc34)(C1Br)C2(C)C (configuration not stated)	–	22.4 µM (active)
Cc1ccc(/C=C/c2nnc(-c3cccs3)o2)cc1	–	8.91 µM (active)
COCCNC(=O)CSc1nc2cc(OC)c(OC)cc2c(=O)n1Cc1ccco1	-14.6%	–
COc1ccc(C(=O)CCN(C)C)c2ccccc12	–	1.58 µM (active)
O=C1C(Cc2ccccc2)C(c2ccccc2)N1c1ccccc1 (configuration not stated)	–	5.01 µM (active)
C[C@@](N)(/C=C\c1ccccc1)C(=O)O	-17.1% [at 11.4 µM]	–
Cc1c2cccc(Sc3ccccc3)c2c2c3c(cccc13)[S+](c1ccccc1)C2 (configuration not stated)	-17.3% [at 2.29 µM]	–
O=C1[C@@H]2[C@@H](C(=O)N1c1ccc(OCc3ccccc3)cc1)[C@@H]1c3ccccc3[C@@H]2[n+]2ccccc21	-19.6% [at 11.4 µM]	–
Cc1noc(C)c1-c1nccc(NCc2cccs2)n1	–	0.501 µM (active)
O=C(CNS(=O)(=O)c1ccc(Br)s1)N1CCC(N2CCCCC2)CC1	-3.52%	–
CC(=O)c1cc(C)ccc1OC(=O)CCN1C(=O)C2C3c4ccccc4C(c4ccccc43)C2C1=O (configuration not stated)	–	15.8 µM (active)
O=C(O)[C@H]1CC=CC[C@@H]1C(=O)Nc1cccc(O)c1	-18.8% [at 11.4 µM]	–
Cc1ccc(C)c(NC(=O)c2ncn[nH]2)c1	–	15.8 µM (active)

SMILES	activity, negative = inhibition	AC50
C/C(=C\c1ccc(Cl)cc1)C(C)(C)C(=O)O	-17.1% [at 11.4 µM]	–
COc1ccc(C(C(=O)NC2CCCCC2)N(C(=O)c2sc(C)nc2C)c2ccc(C(C)=O)cc2)cc1 (configuration not stated)	-12.2%	–
COCC(=O)N1CCC2(CC1)CCN(C(c1ccccc1)c1ccccc1)CC2	5.84%	–
COc1ccc(NS(=O)(=O)c2cc(-c3nnnn3C)ccc2OC)cc1	-12%	–
Cc1ccc(S(=O)(=O)NCCn2c(C)cc3ccccc32)cc1	–	15.8 µM (active)
COc1ccc(CCN(C)CCC(=O)Nc2c(C)cc(C)cc2C)cc1OC	1.14%	–
CCC(C)Nc1nc(OCC(F)(F)F)nc(OCC(F)(F)F)n1 (configuration not stated)	–	10 µM (active)
COc1ccc(OC)c(CNC(=O)CCNC(=O)Cn2ccc3ccccc3c2=O)c1	-21.6%	–
NC(=O)CCCC1=NS(=O)(=O)c2ccccc2N1	8.32%	–
CCOC(=O)CSc1cc(=O)n(C)c2cc(Cl)ccc12	–	1.26 µM (active)
O=C(O)c1ccc2c3c1cccc3c(=O)n1c3ccccc3nc21	–	15.8 µM (active)
COC(=O)Nc1nc2ccc(C(=O)c3cccs3)cc2[nH]1	–	0.794 µM (active)
CC(C)NC(=O)N1CC[C@@]2(CCCN(C(=O)c3csnn3)C2)C1	-3.33%	–
COc1ncc2ncc(=O)n(C3CC3)c2n1	–	10 µM (active)
Cc1ccc(NS(=O)(=O)c2cc(C(=O)NCc3ccccn3)ccc2Cl)cc1	–	5.01 µM (active)
CCNc1ncc2nc(-c3ccccc3)c(=O)n(CCC#N)c2n1	–	3.16 µM (active)
NC(=O)Cn1c(=O)n(Cc2ccco2)c(=O)c2c3c(sc21)CCCCC3	–	4.47 µM (active)
O=C(Nc1cccc(F)c1)N1CC2(CCN(C(=O)c3cnccn3)CC2)C1	-8.35%	–
CCNc1nc(NCC)nc(ON=C(C)C)n1	–	14.1 µM (active)
COCCCNC(=O)c1c(N)n(/N=C/c2ccccn2)c2nc3ccccc3nc12	–	2 µM (active)
O=C(N/N=C/C1C(c2ccccc2)C1(Cl)Cl)c1cccc(Br)c1 (configuration not stated)	–	2 µM (active)
O=C(NCCNc1ccc([N+](=O)[O-])cc1)c1ccccc1Br	-27.5%	–
Cc1[nH]n(C(C)(C)C)c(=O)c1Sc1ccccc1	14.3%	–

SMILES	activity, negative = inhibition	AC50
CCCNC(=O)OC[C@@H]1O[C@H](CCO/N=C(\C)CCN2CCCCc3nc(C)c(C)cc32)C=C[C@@H]1Oc1ccc(OC)cc1	3.81% [at 11.4 µM]	–
N#CCCn1c(=O)c(-c2cc(F)cc(F)c2)nc2cnc(Oc3ccccc3)nc21	–	2 µM (active)
O=C(Nc1c(C(=O)N2CCOCC2)cnn1-c1ccccc1)c1ccco1	-28.5%	–
O=C(N/N=C/c1cccc(Oc2ccccc2)c1)c1cccc(Br)c1	–	0.891 µM (active)
O=C(O)c1cc(N=Nc2ccc([N+](=O)[O-])cc2)ccc1O	-15.2% [at 2.29 µM]	–
Cc1cccc(C)c1NC(=O)C(NC=O)c1ccccc1Cl (configuration not stated)	2.26%	–
CCOC(=O)Cc1csc(NC(=O)c2ccc(S(=O)(=O)N3CCCCC3)cc2)n1	–	15.8 µM (active)
CN(C)S(=O)(=O)Oc1cccc(C(=O)Nc2ccccc2Cl)c1	–	2 µM (active)
CSc1nnc(-c2cc3c(-c4ccccc4)nn(C)c3s2)n1C	–	0.501 µM (active)
Cn1c(=O)[nH]c2ncn(C)c2c1=O	-4.02%	–
O=C(Cc1cccs1)N1CCC(c2nc3c(nnn3Cc3ccccc3Cl)c(=O)[nH]2)CC1	–	6.31 µM (active)
c1csc(CNc2cc(-c3ccoc3)ncn2)c1	–	2 µM (active)
Cc1ccc(NC(=O)c2cc(N3C(=O)C4CC=CCC4C3=O)ccc2N2CCOCC2)cc1Cl (configuration not stated)	–	6.31 µM (active)
CCCCCCCCCCCCCCCC(=O)NC[C@@H](COP(=O)([O-])OCC[N+](C)(C)C)OCC	-4.69%	–
CC(Sc1nnc(C(C)N(C)C)n1-c1ccc(Cl)cc1)C(=O)Nc1ccc2c(c1)OCO2 (configuration not stated)	–	17.8 µM (active)
CC(C)CO/N=C1/C[C@@H](O)[C@@H](O)[C@@H]2[C@@H]3C(=O)N([C@@H](C)c4ccccc4)C(=O)[C@H]3CC[C@H]12	4.53% [at 11.4 µM]	–
CC(NC(=O)CSc1nc(=O)cc(N)n1CCc1ccccc1)c1ccccc1 (configuration not stated)	-15%	–
CC[N+](C)(CC)CCN1C(=O)c2ccccc2S1(=O)=O	-12.1% [at 11.4 µM]	–
O=C(Nc1ccc(Cl)c(Cl)c1)N1CCC(N2CCCCC2)CC1	-19.8%	–
O=C(O)[C@@H]1CS[C@@]2(CCCN(Cc3ccccc3)C2)N1	-12% [at 2.29 µM]	–
Cc1noc(C)c1C(=O)N1CCC[C@@]2(CCN(C(=O)Nc3cccc(F)c3)C2)C1	-14.5%	–
NS(=O)(=O)c1cc2c(cc1Cl)N[C@@H](CC1CCCC1)NS2(=O)=O	-7.47% [at 25.6 µM]	–
CC(C)[C@H](CO)Nc1nc(Nc2ccc(C(=O)O)c(Cl)c2)c2ncn(C(C)C)c2n1	-16.8%	–
